An excerpt weighted towards active compounds, which were near 4.1% of everything screened.
DAX1 inh-1 = blocks DAX1 repression of SF-1 activated StAR promoter. AID 652010. HEK293T StAR-luciferase reporter, SF-1/DAX-1 repression relief. inhibition, % at 6.8 µM. 370,000 tested, 1.1% active;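 active = inhibition above the mean over all tested compounds plus 3 SD, cut at about 3.6% in these data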;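 note: 0% = DAX-1 cells with DMSO and 100% = cells lacking DAX-1 with DMSO; higher inhibition means more luminescence from relief of DAX-1 repression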
hcDAF-12 act = activators of H. contortus DAF-12 nuclear receptor | HEK293 hcDAF-12 lit1-tk-luc reporter, luminescence; 0% DMSO, 100% Δ7-dafachronic acid | activation, % at 6.8 µM | 370,000 tested, 1.4% active | AID 652067;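 active = activation above the mean of all tested compounds plus 3 SD, cut at about 5.5% in these data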;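 note: 100% = response to 3 µM Δ7-dafachronic acid high control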
hgDAF12 agonist = agonists of H. glycines DAF-12 nuclear receptor. 370,000 tested, 1.8% active. activation, % at 6.8 µM. HEK293 GAL4-hgDAF12 UAS-luciferase reporter, agonist luminescence; normalized to butyrate control;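 active = activation above a cutoff set at the mean of all screened compounds plus 3 SD, cut at about 10% in these data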;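 note: 0% = DMSO wells and 100% = sodium butyrate wells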
ssDAF12 agonist = activators of S. stercoralis DAF-12 nuclear receptor; HEK293 ssDAF-12/GRIP1 lit1-tk-luc reporter, luminescence; % of 3 µM dafachronic acid response; activation, % at 6.8 µM; 370,000 tested, 1% active; AID 652126;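 active = activation above the mean over all tested compounds plus 3 SD, cut at about 0.9% in these data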;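 note: 0% = DMSO-only wells and 100% = 3 µM delta7-dafachronic acid wells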
DAX1 inh-2 = inhibitors of human orphan nuclear receptor DAX1 (NR0B1); P51843; 340,000 tested, 0.99% active; HEK293 Gal4-DAX1 luciferase reporter, luminescence; inhibition, % at 6.75 µM;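 active = inhibition above the mean over all tested compounds plus 3 SD, cut at about 4.2% in these data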;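 note: 0% = DAX1-transfected cells with DMSO and 100% = empty-vector control cells with DMSO; inhibition shows as a rise in luminescence from relieved DAX1 repression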
Target sequence (P51843 207-470 limits assumed): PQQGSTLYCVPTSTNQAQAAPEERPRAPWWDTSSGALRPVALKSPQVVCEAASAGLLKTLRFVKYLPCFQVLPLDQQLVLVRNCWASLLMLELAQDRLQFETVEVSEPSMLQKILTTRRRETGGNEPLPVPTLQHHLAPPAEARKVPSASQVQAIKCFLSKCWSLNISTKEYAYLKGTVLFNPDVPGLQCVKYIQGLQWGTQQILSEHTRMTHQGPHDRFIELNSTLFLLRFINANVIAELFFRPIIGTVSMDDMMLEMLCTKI
Starred values were filed as active, the others as inactive; . = no result given.

SMILES | DAX1 inh-1 | hcDAF-12 act | hgDAF12 agonist | ssDAF12 agonist | DAX1 inh-2
CCNC(=O)Nc1nc2ccccc2s1 | 2 | 0 | 13* | 0 | 1
CCn1c(SCC(=O)Nc2ccc(C(C)=O)cc2)nc2c([nH]c3ccccc32)c1=O | 1 | 5.8* | 4 | 0 | 0
CC(C)CSc1nnc(N)s1 | 1 | -1 | 0 | -1 | 3
CCOC(=O)[C@]12CCC=C1N(Cc1ccccc1)C(=O)[C@H](CC(=O)N1CCSCC1)C2 | 0 | 2 | -1 | -1 | .
CC1(C)CC(Nc2ccc(Nc3ccccc3)cc2)CC(C)(C)N1 | 0 | -1 | -1 | -2 | -2
CC(=O)Nc1ccc(N/C=C/C(=O)c2ccc(Cl)cc2)cc1 | 1 | 2 | 3 | -1 | 0
O=C(COCc1ccccc1)NC1CCCCN(Cc2cccc(Cl)c2)C1=O (stereo not drawn) | 1 | -1 | -1 | -1 | .
COC(=O)c1ccc(N2CCC(C)CC2)c(N)c1 | 1 | 2 | 4 | 0 | 2
CCC1(c2ccc(Cl)cc2)NC(=S)N(c2ccc(C)c(C)c2)N1 (stereo not drawn) | 0 | 0 | 4 | -2 | -1
O=C(Cc1ccc(Br)cc1)NC1CCCCC1 | 0 | 1 | 0 | -2 | 1
COc1ccc(-c2cc3nc(CCl)[nH]c(=O)c3s2)cc1 | 3 | 5.9* | 12* | 0 | -2
COc1ccccc1NS(=O)(=O)c1ccc(C)c(NC(=O)NCCCl)c1 | -1 | 0 | -5 | 0 | 4.4*
CCOC(=S)SCc1cn2cccc(C)c2n1 | 1 | 2 | 5 | -1 | 5.0*
COc1ccc(-c2nnc3ccc(SCC(=O)Nc4nc5ccccc5s4)nn23)cc1OC | -1 | 0 | 11* | -1 | 0
C=CCN1C(=O)c2ccc(C(=O)N3CCN(S(=O)(=O)c4ccc(C(C)C)cc4)CC3)cc2C1=O | 0 | -1 | -1 | 0 | 4.4*
Cc1ccc(-c2nc3sc4c(c3c(=O)n2N)CCCC4)cc1 | 3 | 5.8* | 12* | 0 | 2
CCOc1ccc(N(CC(=O)Nc2c(C)n(C)n(-c3ccccc3)c2=O)S(=O)(=O)c2cc(OC)ccc2OC)cc1 | 0 | -1 | 2 | -1 | .
CN(C)C(=O)CSc1nnc(Cc2ccc([N+](=O)[O-])cc2)o1 | 0 | 1 | 2 | -2 | 1
Cc1cc(C(=O)C(=O)O)c(C)n1-c1ccc(Cl)c(Cl)c1 | 0 | 0 | -2 | 1.0* | 0
Cc1cc(C)cc(N(CC(=O)NC2CCC(C)CC2)S(=O)(=O)c2ccc([N+](=O)[O-])cc2)c1 (stereo not drawn) | 0 | -1 | 1 | -1 | .
Cn1c(SCc2ccccc2Cl)nc2c1c(=O)[nH]c(=O)n2C | 0 | -1 | 2 | 1.5* | -2
COC(=O)c1cc(=O)n(Cc2ccc(F)cc2)c(=NCc2ccc(F)cc2)s1 | 2 | -1 | 8 | 1.4* | -1
O=C(COc1ccc(Cl)cc1Cl)OCC(=O)N1CCCc2ccccc21 | 1 | 5 | 4 | 1 | 9.8*
COCc1[nH]nc2c1C(c1ccc(C)cc1)N(c1ccc(OC)cc1)C2=O (stereo not drawn) | 0 | 4 | -2 | -1 | .
Cc1cccc2c1cnn2C(=O)Nc1ccccc1Cl | 0 | 5.8* | 7 | 0 | 1
SMILES | DAX1 inh-1 | hcDAF-12 act | hgDAF12 agonist | ssDAF12 agonist | DAX1 inh-2
O=C(Nc1ccccc1)c1cccc(C(=O)Nc2ccccc2)n1 | 0 | 2 | 0 | -1 | 0
CCCCCC(=O)OCc1ccc(C2=CC(=O)CC(C)(C)C2=O)cc1 | 4.2* | 1 | 7 | -1 | 1
O=C(Nc1ccc(N2CCOCC2)c(Cl)c1)c1ccco1 | 3.7* | 5 | 12* | 0 | 1
O=C(OC1CC2CCC(C1)[N+]21CCCC1)C(O)(c1ccccc1)c1ccccc1 (stereo not drawn) | 0 | -1 | 1 | -1 | .
COc1ccc(/C=N/NC(=O)c2ccc3c(c2)OCO3)cc1 | 0 | 0 | 3 | -1 | 1
Cc1ccc(NC(=O)[C@H](C)NC(=O)C2CCN(C(=O)[C@@H](N)CC(C)C)CC2)cc1 | 0 | 6.0* | 2 | 0 | -1
COC(=O)C1CCN(c2nc3ccccc3nc2C(C#N)C(=O)OCC(C)C)CC1 (stereo not drawn) | -1 | 0 | 2 | -1 | -1
CCOC(=O)c1ccccc1NC(=S)N1CCN(C(=O)c2ccco2)CC1 | 0 | -1 | 0 | -1 | 0
Cc1ccc(/C=N/NC(=O)c2ccc3c(c2)OCCO3)s1 | 2 | 3 | 6 | 0 | 4
COc1ccccc1/C=C/C(=O)NC(=S)Nc1ccccn1 | 1 | 3 | 5 | 1.4* | 2
Cc1cc2ncc(-c3ccc(Cl)cc3)cn2n1 | 3.7* | 2 | 11* | -1 | 2
CCCC(C)NNC(=O)c1cc2ccccc2[nH]1 (stereo not drawn) | 0 | 0 | -1 | -1 | 2
CCN(CC)S(=O)(=O)c1ccc(NC(=O)c2ccc(Cl)nc2)cc1 | -1 | -3 | -4 | -2 | -1
CCOC(=O)c1c(NC(=O)CSc2nc3ccccc3s2)sc(C(C)=O)c1C | 1 | 1 | -2 | -1 | -1
COCC1CCN(C(=O)C2CCC(=O)N(C3CCCC3)C2)CC1 (stereo not drawn) | 0 | 4 | 4 | 0 | 0
Cc1cccc(CC(C)NC(=O)c2oc3c(F)cccc3c2C)n1 (stereo not drawn) | 0 | -3 | -1 | -2 | -1
CCOC(=O)c1ccc(NC(=O)c2nc[nH]c2C(=O)N2CCN(C(=O)OC(C)(C)C)CC2)cc1 | 0 | -1 | -2 | -1 | .
O=C(COc1ccccc1)NCC(c1ccco1)N1CCN(c2ccccc2)CC1 (stereo not drawn) | -2 | 0 | 12* | -1 | -2
COc1ccccc1-c1nn2c(-c3ccco3)nnc2s1 | 3 | 2 | 8 | 0 | 5.9*
O=C1Nc2cc(C(=O)N3CCOCC3)ccc2S/C1=C/c1ccccc1F | -2 | -3 | 1 | -2 | 0
N#Cc1ccc(C(=O)Nc2cccc3ncccc23)c(F)c1 | -1 | -1 | 1 | -2 | -2
Cc1c(Cl)cccc1NC(=O)CSc1sc2c(O)cc(=O)[nH]c2c1C#N | 0 | -2 | 1 | -1 | 4.4*
COc1cccc(C2c3[nH]c4ccccc4c3C[C@H]3C(=O)N(c4ccccc4C(=O)NCCCN4CCOCC4)C(=O)N23)c1 (stereo partly drawn) | -1 | 5.7* | -1 | -1 | -1
Brc1c(CSc2nc3ccccc3o2)nc2ncccn12 | 1 | 0 | 6 | -1 | 0
COc1ccc(CN2CCC(Cc3ccccc3)CC2)c(C)c1C | 0 | -2 | 5 | -2 | 4.3*
SMILES | DAX1 inh-1 | hcDAF-12 act | hgDAF12 agonist | ssDAF12 agonist | DAX1 inh-2
COc1ccc(NC(=O)CCC(=O)OC(C(=O)c2ccccc2)c2ccccc2)cc1 (stereo not drawn) | 0 | -2 | -2 | -2 | 2
Cc1ccc(CNC(=O)O[C@H]2CC[C@@]34CCCN3C(=O)CCC[C@H]4C2)cc1 | . | -2 | 2 | -2 | .
Cn1cccc1C(=O)NCCc1ccc(Cl)cc1 | 4.0* | 2 | 5 | 0 | 1
CC(C)CCN(C)[C@H]1C[C@H]2c3[nH]c4ccccc4c3CCN2C[C@H]1[C@H](C)O | -1 | -1 | -3 | -1 | .
COc1ccccc1CN1Cc2ccccc2Oc2ccccc2S1(=O)=O | 0 | -1 | -1 | -1 | .
COc1ccc(/C(O)=C2/C(=O)C(=O)N(c3ccccn3)C2c2ccc(OC)cc2)cc1 (stereo not drawn) | 0 | 2 | -2 | -1 | 1
COC(=O)CC1C(=O)NCCN1C(=O)CSc1nc2ccccc2s1 (stereo not drawn) | 1 | 4 | -1 | 1.2* | 1
O=C(CSc1nnc(NC(=O)Cc2ccccc2)s1)NCC1CCCO1 (stereo not drawn) | 0 | 4 | 0 | -1 | 1
